Results as given in PubChem BioAssay AID1159580 (chemical genetic matrix, 2015).
Where “and” joins values, the source holds several entries; their conditions need not be identical. Identical values can stand only once. Out of some 5,500 compounds screened, about 2,000 (36%) were called active. Not shown: some 18% with an inconclusive outcome. No stated cut-off is given here; in the data, active means normalized growth mostly below about 0.91 (no sharp cut-off); inconclusive means no clear call, values can overlap the other calls; inactive means mostly above about 0.92. The list shows a part of the results.

Test: chemical genetic growth profiling, strain panel (AID 1159580);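 further: tested at 20 µM; growth read once vehicle control cultures reached saturation at 30 °C; 1 = growth at the plate median or of vehicle wells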
Conditions: growth OD
[1] = S. cerevisiae deletion strains, locus YAL013W, strain DEP1, stronger effect = lower value
[2] = S. cerevisiae deletion strains, locus YBR229C, strain ROT2, stronger effect = lower value
[3] = S. cerevisiae deletion strains, locus YDL101C, strain DUN1, stronger effect = lower value
[4] = S. cerevisiae deletion strains, locus YDR150W, strain NUM1, stronger effect = lower value
[5] = S. cerevisiae deletion strains, locus YEL061C, strain CIN8, stronger effect = lower value
[6] = S. cerevisiae deletion strains, locus YGR052W, strain FMP48, stronger effect = lower value
[7] = S. cerevisiae deletion strains, locus YGR078C, strain PAC10, stronger effect = lower value
[8] = S. cerevisiae deletion strains, locus YHR030C, strain SLT2, stronger effect = lower value
[9] = S. cerevisiae deletion strains, locus YHR079C, strain IRE1, stronger effect = lower value
[10] = S. cerevisiae deletion strains, locus YHR082C, strain KSP1, stronger effect = lower value
[11] = S. cerevisiae deletion strains, locus YHR087W, strain rtc3, stronger effect = lower value
[12] = S. cerevisiae deletion strains, locus YJL095W, strain BCK1, stronger effect = lower value
[13] = S. cerevisiae deletion strains, locus YJL187C, strain SWE1, stronger effect = lower value
[14] = S. cerevisiae deletion strains, locus YJR043C, strain POL32, stronger effect = lower value
[15] = S. cerevisiae deletion strains, locus YJR066W, strain TOR1, stronger effect = lower value
[16] = S. cerevisiae deletion strains, locus YJR075W, strain HOC1, stronger effect = lower value
[17] = S. cerevisiae deletion strains, locus YKL203C, strain TOR2, stronger effect = lower value
[18] = S. cerevisiae deletion strains, locus YLR039C, strain RIC1, stronger effect = lower value
[19] = S. cerevisiae deletion strains, locus YLR058C, strain SHM2 (second series), stronger effect = lower value
[20] = S. cerevisiae deletion strains, locus YLR085C, strain ARP6, stronger effect = lower value
[21] = S. cerevisiae deletion strains, locus YLR113W, strain HOG1, stronger effect = lower value
[22] = S. cerevisiae deletion strains, locus YLR262C, strain YPT6, stronger effect = lower value
[23] = S. cerevisiae deletion strains, locus YML094W, strain GIM5, stronger effect = lower value
[24] = S. cerevisiae deletion strains, locus YMR219W, strain ESC1, stronger effect = lower value
[25] = S. cerevisiae deletion strains, locus YMR263W, strain SAP30, stronger effect = lower value
[26] = S. cerevisiae deletion strains, locus YNL153C, strain GIM3, stronger effect = lower value
[27] = S. cerevisiae deletion strains, locus YNL183C, strain NPR1, stronger effect = lower value
[28] = S. cerevisiae deletion strains, locus YNL207W, strain RIO2, stronger effect = lower value
[29] = S. cerevisiae deletion strains, locus YNL298W, strain CLA4 (second series), stronger effect = lower value
[30] = S. cerevisiae deletion strains, locus YNL322C, strain KRE1, stronger effect = lower value
[31] = S. cerevisiae deletion strains, locus YNR030W, strain Alg12, stronger effect = lower value
[32] = S. cerevisiae deletion strains, locus YOR119C, strain RIO1, stronger effect = lower value
[33] = S. cerevisiae deletion strains, locus YOR231W, strain MKK1, stronger effect = lower value
[34] = S. cerevisiae deletion strains, locus YPL055C, strain LGE1, stronger effect = lower value
[35] = S. cerevisiae deletion strains, locus YPL241C, strain CIN2, stronger effect = lower value
[36] = S. cerevisiae deletion strains, locus YPL256C, strain CLN2, stronger effect = lower value
[37] = S. cerevisiae deletion strains, locus YPR135W, strain CTF4, stronger effect = lower value

Measured: normalized growth

S=C(NCc1ccco1)Nc1ccc(Oc2ccc(Cl)cc2)cc1
active: [2] 0.868 | [5] 0.723 | [7] 0.915 | [13] 0.923 | [18] 0.41 | [20] 0.355 | [22] 0.463 | [23] 0.703 | [25] 0.85 | S. cerevisiae deletion strains, locus YMR307W, strain GAS1, stronger effect = lower value 0.364 | S. cerevisiae deletion strains, locus YNL128W, strain TEP1, stronger effect = lower value 0.887 | [29] 0.652 | [31] 0.544 | [34] 0.641 | [35] 0.361 | [36] 1.27 [resistant] | [37] 0.505 | S. cerevisiae strains, strain wild type, stronger effect = lower value 0.883
0.247 (active) and 1.07 (inactive): [8]
inactive: [1] 0.937 | [3] 0.933 | [4] 0.863 | [6] 1.04 | S. cerevisiae deletion strains, locus YGR229C, strain SMI1, stronger effect = lower value 0.987 | [9] 1.07 | [10] 1.14 | [11] 0.919 | [12] 0.948 | [14] 0.926 | [15] 1.13 | [16] 0.95 | S. cerevisiae deletion strains, locus YKL171W, strain NNK1, stronger effect = lower value 1.06 | [17] 1.04 | [19] 0.979 | [21] 1.11 | [24] 0.97 | [26] 0.936 | [27] 1.04 | [28] 1.02 | [30] 0.998 | [32] 1 | [33] 0.944

CCN(C(=S)Nc1ccc(OC)cc1)c1ccccc1
inactive: [1] 1 | [2] 1.02 | [3] 1.01 | S. cerevisiae deletion strains, locus YDL134C, strain PPH21, stronger effect = lower value 1.01 | [4] 0.917 | [5] 1 | [7] 0.989 | [8] 1.12 | [11] 1.01 | [13] 1.01 | [14] 1.01 | [16] 1 | S. cerevisiae deletion strains, locus YKL190W, strain CNB1, stronger effect = lower value 1.02 | [18] 0.921 | [19] 1.03 | [20] 0.976 | [22] 0.985 | [23] 1 | [24] 1.02 | [25] 1.01 | [26] 0.988 | [29] 0.99 | [30] 1.02 | [31] 0.992 | [34] 0.89 | [35] 0.999 | [37] 0.884

CC(Oc1ccc(Cl)cc1Cl)C(=O)NNC(=S)Nc1ccccc1 (stereo not given)
inactive: S. cerevisiae deletion strains, locus YAR019C, strain CDC15, stronger effect = lower value 0.983 | S. cerevisiae deletion strains, locus YBL105C, strain PKC1, stronger effect = lower value 0.978 | S. cerevisiae deletion strains, locus YBR135W, strain CKS1, stronger effect = lower value 0.982 | S. cerevisiae deletion strains, locus YBR136W, strain MEC1, stronger effect = lower value 0.98 | S. cerevisiae deletion strains, locus YBR160W, strain CDC28, stronger effect = lower value 0.975 | S. cerevisiae deletion strains, locus YDL017W, strain CDC7, stronger effect = lower value 0.986 | S. cerevisiae deletion strains, locus YDL028C, strain MPS1, stronger effect = lower value 0.977 | [3] 0.973 | S. cerevisiae deletion strains, locus YDL108W, strain KIN28, stronger effect = lower value 0.959 | S. cerevisiae deletion strains, locus YDL132W, strain cdc53, stronger effect = lower value 0.968 | S. cerevisiae deletion strains, locus YDL214C, strain PRR2, stronger effect = lower value 0.984 | S. cerevisiae deletion strains, locus YDR052C, strain DBF4, stronger effect = lower value 0.991 | S. cerevisiae deletion strains, locus YDR054C, strain cdc34, stronger effect = lower value 0.982 | S. cerevisiae deletion strains, locus YDR226W, strain ADK1, stronger effect = lower value 0.981 | S. cerevisiae deletion strains, locus YDR477W, strain SNF1, stronger effect = lower value 0.994 | S. cerevisiae deletion strains, locus YER123W, strain YCK3, stronger effect = lower value 0.983 | S. cerevisiae deletion strains, locus YER133W, strain GLC7, stronger effect = lower value 0.966 | S. cerevisiae deletion strains, locus YFL009W, strain cdc4, stronger effect = lower value 0.976 | S. cerevisiae deletion strains, locus YFL029C, strain CAK1, stronger effect = lower value 0.981 | S. cerevisiae deletion strains, locus YFR003C, strain YPI1, stronger effect = lower value 0.981 | S. cerevisiae deletion strains, locus YFR019W, strain FAB1, stronger effect = lower value 0.964 | S. cerevisiae deletion strains, locus YFR028C, strain CDC14, stronger effect = lower value 0.974 | S. cerevisiae deletion strains, locus YGR040W, strain KSS1, stronger effect = lower value 0.965 | [6] 0.982 | S. cerevisiae deletion strains, locus YGR092W, strain DBF2, stronger effect = lower value 0.905 | [8] 0.974 | [9] 1.01 | [10] 1.03 | S. cerevisiae deletion strains, locus YHR205W, strain SCH9, stronger effect = lower value 0.906 | S. cerevisiae deletion strains, locus YIL147C, strain SLN1, stronger effect = lower value 0.97 | [12] 0.927 | S. cerevisiae deletion strains, locus YJL128C, strain PBS2, stronger effect = lower value 0.943 | S. cerevisiae deletion strains, locus YJL157C, strain FAR1, stronger effect = lower value 0.973 | S. cerevisiae deletion strains, locus YJR016C, strain ILV3, stronger effect = lower value 0.971 | S. cerevisiae deletion strains, locus YJR066W, strain TOR1 (second series), stronger effect = lower value 0.94 | [15] 1.01 | S. cerevisiae deletion strains, locus YKL048C, strain ELM1, stronger effect = lower value 0.974 | S. cerevisiae deletion strains, locus YKL067W, strain YNK1, stronger effect = lower value 0.966 | S. cerevisiae deletion strains, locus YKL101W, strain HSL1, stronger effect = lower value 0.957 | S. cerevisiae deletion strains, locus YKL193C, strain SDS22, stronger effect = lower value 0.977 | [17] 1.02 | [21] 0.981 | S. cerevisiae deletion strains, locus YLR133W, strain CKI1, stronger effect = lower value 0.959 | S. cerevisiae deletion strains, locus YLR403W, strain SFP1, stronger effect = lower value 0.908 | S. cerevisiae deletion strains, locus YML070W, strain DAK1, stronger effect = lower value 0.98 | S. cerevisiae deletion strains, locus YMR001C, strain CDC5, stronger effect = lower value 0.981 | S. cerevisiae deletion strains, locus YMR205C, strain PFK2 (second series), stronger effect = lower value 0.968 | S. cerevisiae deletion strains, locus YMR277W, strain FCP1, stronger effect = lower value 0.98 | S. cerevisiae deletion strains, locus YNL006W, strain LST8, stronger effect = lower value 0.976 | S. cerevisiae deletion strains, locus YNL020C, strain ARK1, stronger effect = lower value 0.954 | S. cerevisiae deletion strains, locus YNL161W, strain CBK1, stronger effect = lower value 0.984 | [27] 1.01 | [28] 0.958 | S. cerevisiae deletion strains, locus YNL222W, strain SSU72, stronger effect = lower value 0.973 | S. cerevisiae deletion strains, locus YNL307C, strain MCK1 (second series), stronger effect = lower value 0.873 | S. cerevisiae deletion strains, locus YOL078W, strain AVO1, stronger effect = lower value 0.972 | S. cerevisiae deletion strains, locus YOL136C, strain PFK27, stronger effect = lower value 0.938 | S. cerevisiae deletion strains, locus YOR061W, strain CKA2, stronger effect = lower value 0.968 | [32] 1.03 | [33] 0.993 | S. cerevisiae deletion strains, locus YOR329C, strain SCD5, stronger effect = lower value 0.982 | S. cerevisiae deletion strains, locus YPL031C, strain PHO85, stronger effect = lower value 0.995 | S. cerevisiae deletion strains, locus YPL153C, strain RAD53, stronger effect = lower value 0.993 | S. cerevisiae deletion strains, locus YPL204W, strain HRR25, stronger effect = lower value 0.944 | S. cerevisiae deletion strains, locus YPL209C, strain IPL1, stronger effect = lower value 0.98 | [36] 1.12 | S. cerevisiae deletion strains, locus YPR025C, strain CCL1, stronger effect = lower value 0.978 | S. cerevisiae deletion strains, locus YPR106W, strain ISR1, stronger effect = lower value 0.977 | S. cerevisiae deletion strains, locus YPR111W, strain DBF20, stronger effect = lower value 0.961 | S. cerevisiae deletion strains, strain NNK1, stronger effect = lower value 0.973 | S. cerevisiae deletion strains, strain TSCII, stronger effect = lower value 0.983
